From PubChem BioAssay (NCI)
Where “and” joins values, the source holds several entries; their conditions need not be identical. Equal values may be shown once. This is part of a sample that, as a whole, favours compounds with a hit. Of some 83,000 tested, about 20% had one in any assay.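 For each line, cells grew in 96-well plates with the test compound present at a single concentration for 48 hours.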 Calls of active or inactive are those of the source. How the source made its calls: active means growth percent below 10; inactive means the rest.

Experiments:
Test in all cases: NCI-60 one-dose screen, 48 h (100 = growth as untreated, 0 = no growth, -100 = all killed)
HCT-15 colon = settings: 10 µM
HT29 colon = settings: 10 µM
SNB-75 CNS = settings: 10 µM
SNB-19 CNS = settings: 10 µM
U251 CNS = settings: 10 µM
PC-3 prostate = settings: 10 µM
SK-MEL-5 melanoma = settings: 10 µM
UACC-62 melanoma = system: UACC-62 melanoma
LOX IMVI melanoma = settings: 10 µM
SK-MEL-28 melanoma = settings: 10 µM
SK-MEL-2 melanoma = settings: 10 µM
EKVX NSCLC = settings: 10 µM
SN12C renal = settings: 10 µM
UO-31 renal = settings: 10 µM
TK-10 renal = system: TK-10 renal
ACHN renal = settings: 10 µM
CAKI-1 renal = settings: 10 µM
A498 renal = settings: 10 µM
HL-60(TB) leukemia = settings: 10 µM
CCRF-CEM leukemia = settings: 10 µM

Measured: growth

C[C@@H]1C[C@@H]([C@H](O)CC2CC(=O)NC(=O)C2)C(=O)[C@@H](C)C1
active: HCT-15 colon 8.36% | HT29 colon 3.76% | SNB-75 CNS 8.07% | U251 CNS 3.25% | PC-3 prostate 8.32% | SK-MEL-5 melanoma 0.54% | UACC-62 melanoma; 10 µM unless noted 5.43% | LOX IMVI melanoma -10.7% | SK-MEL-28 melanoma -13.1% | SK-MEL-2 melanoma -6.5% | SN12C renal -0.0682% | UO-31 renal 0.7% | TK-10 renal; 10 µM unless noted 8.46% | ACHN renal 3.19% | HL-60(TB) leukemia -3.87%
inactive: SNB-19 CNS 10.5% | EKVX NSCLC 12.4% | CAKI-1 renal 15.9% | A498 renal 17.7%

COc1ccccc1/C=C/[N+](=O)[O-]
inactive: HCT-15 colon 42.3% | HT29 colon 39.5% | SNB-75 CNS 69.4% | SNB-19 CNS 86.9% | U251 CNS 50.3% | PC-3 prostate 64.1% | SK-MEL-5 melanoma 83.4% | UACC-62 melanoma; 10 µM unless noted 73% | LOX IMVI melanoma 37.4% | SK-MEL-28 melanoma 79.4% | SK-MEL-2 melanoma 104% | EKVX NSCLC 72.6% | SN12C renal 83.2% | UO-31 renal 62% | TK-10 renal; 10 µM unless noted 72.9% | ACHN renal 55.5% | CAKI-1 renal 70.9% | A498 renal 109%
active: HL-60(TB) leukemia 6.74%

O=[N+]([O-])c1cc[n+]([O-])c2ccccc12
active: HCT-15 colon -23.1% | HT29 colon -31.4% | SNB-75 CNS -82.2% | SNB-19 CNS -17.6% | U251 CNS -26.3% | PC-3 prostate -10.8% | SK-MEL-5 melanoma -92.5% | UACC-62 melanoma; 10 µM unless noted -85.2% | LOX IMVI melanoma -73.7% | SK-MEL-28 melanoma -86.9% | SK-MEL-2 melanoma -56.2% | EKVX NSCLC -3.54% | SN12C renal -27.5% | UO-31 renal -29.5% | TK-10 renal; 10 µM unless noted -22.6% | ACHN renal -42.4% | CAKI-1 renal -28% | A498 renal -34.7% | HL-60(TB) leukemia -26.9% | CCRF-CEM leukemia -11.1%

COc1ccccc1[As]=[As]c1ccccc1OC (stereo unspecified)
active: HCT-15 colon -87.2% | HT29 colon -76.9% | SNB-75 CNS -91.8% | SNB-19 CNS -84.5% | U251 CNS -83.3% | PC-3 prostate -78.9% | SK-MEL-5 melanoma -99.3% | UACC-62 melanoma; 10 µM unless noted -84.6% | LOX IMVI melanoma -97.3% | SK-MEL-28 melanoma -83% | SK-MEL-2 melanoma -86.9% | EKVX NSCLC -67.7% | SN12C renal -83.3% | UO-31 renal -93.1% | TK-10 renal; 10 µM unless noted -95.8% | ACHN renal -96.9% | CAKI-1 renal -86.5% | A498 renal -96.3% | HL-60(TB) leukemia -37.1% | CCRF-CEM leukemia 2.34%

O=C(CBr)Nc1ccccc1
active: LOX IMVI melanoma 9.08%
inactive: HCT-15 colon 55.6% | HT29 colon 103% | SNB-75 CNS 100% | SNB-19 CNS 94.9% | U251 CNS 91.6% | PC-3 prostate 95.2% | SK-MEL-5 melanoma 97.3% | UACC-62 melanoma; 10 µM unless noted 99.6% | SK-MEL-28 melanoma 113% | SK-MEL-2 melanoma 97% | EKVX NSCLC 111% | SN12C renal 91% | UO-31 renal 84.9% | TK-10 renal; 10 µM unless noted 87.4% | ACHN renal 104% | CAKI-1 renal 106% | A498 renal 108% | HL-60(TB) leukemia 96.1% | CCRF-CEM leukemia 14.7%

CC(C)C1(NC(=O)C2CC3c4cccc5[nH]cc(c45)CC3N(C)C2)OC2(O)C3CCCN3C(=O)C(Cc3ccccc3)N2C1=O (stereo unspecified)
inactive: HCT-15 colon 89.3% | HT29 colon 101% | SNB-19 CNS 102% | U251 CNS 98.8% | PC-3 prostate 81.1% | SK-MEL-5 melanoma 89.8% | UACC-62 melanoma; 10 µM unless noted 86.4% | LOX IMVI melanoma 91% | SK-MEL-2 melanoma 107% | EKVX NSCLC 98.8% | SN12C renal 99.4% | UO-31 renal 91.3% | TK-10 renal; 10 µM unless noted 123% | ACHN renal 83% | CAKI-1 renal 110% | A498 renal 97.5% | HL-60(TB) leukemia 73.9% | CCRF-CEM leukemia 135%
active: SNB-75 CNS -1.61%

Oc1c(Cl)cc(Cl)c2ccccc12.[Cu+2]
inactive: HCT-15 colon 99.5% | HT29 colon 92.5% | SNB-75 CNS 91% | SNB-19 CNS 121% | U251 CNS 108% | PC-3 prostate 88.4% | SK-MEL-5 melanoma 90.5% | UACC-62 melanoma; 10 µM unless noted 109% | LOX IMVI melanoma 37.7% | SK-MEL-28 melanoma 116% | SK-MEL-2 melanoma 86.1% | SN12C renal 99% | UO-31 renal 49% | TK-10 renal; 10 µM unless noted 119% | ACHN renal 91.9% | CAKI-1 renal 96.4% | A498 renal 106% | HL-60(TB) leukemia 92% | CCRF-CEM leukemia 48.5%

COS(=O)(=O)c1ccccc1
inactive: HCT-15 colon 108% | HT29 colon 110% | SNB-75 CNS 95.2% | SNB-19 CNS 110% | U251 CNS 96.4% | PC-3 prostate 102% | SK-MEL-5 melanoma 108% | UACC-62 melanoma; 10 µM unless noted 102% | LOX IMVI melanoma 102% | SK-MEL-28 melanoma 113% | SK-MEL-2 melanoma 101% | EKVX NSCLC 112% | SN12C renal 112% | UO-31 renal 89.5% | TK-10 renal; 10 µM unless noted 104% | ACHN renal 101% | CAKI-1 renal 104% | A498 renal 112% | HL-60(TB) leukemia 106% | CCRF-CEM leukemia 99.7%

COc1cc2c(c(OC)c1OC)-c1ccc(O)c(=O)cc1[C@@H](NC(C)=O)CC2
inactive: HCT-15 colon 38.3% | HT29 colon 29.9% | SNB-75 CNS 67.5% | SNB-19 CNS 38% | U251 CNS 24.6% | PC-3 prostate 25.2% | SK-MEL-5 melanoma 55.8% | UACC-62 melanoma; 10 µM 55.2% | LOX IMVI melanoma 44.1% | SK-MEL-28 melanoma 68.3% | SK-MEL-2 melanoma 47.9% | SN12C renal 60% | UO-31 renal 53.3% | TK-10 renal; 10 µM 64.4% | TK-10 renal; 100 µM 12.6% | ACHN renal 61.2% | CAKI-1 renal 26.6% | A498 renal 63.7% | HL-60(TB) leukemia 36% | CCRF-CEM leukemia 16.2%
active: UACC-62 melanoma; 100 µM -41.5%

O=C1C(=O)c2ccccc2-c2ccccc21
active: HCT-15 colon -69.5% | HT29 colon -16.1% | SNB-75 CNS -100% | SNB-19 CNS -78.6% | U251 CNS -87.8% | PC-3 prostate -47% | SK-MEL-5 melanoma -95.7% | UACC-62 melanoma; 10 µM unless noted -67.4% | LOX IMVI melanoma -58.5% | SK-MEL-28 melanoma -91.2% | SK-MEL-2 melanoma -50.3% | EKVX NSCLC -96.9% | SN12C renal -61.5% | UO-31 renal -86.4% | TK-10 renal; 10 µM unless noted -97.9% | ACHN renal -94.3% | CAKI-1 renal -100% | HL-60(TB) leukemia -42.4% | CCRF-CEM leukemia -10.9%
inactive: A498 renal 88.9%

O=S(=O)(F)c1ccc(Cl)cc1
inactive: HCT-15 colon 98% | HT29 colon 106% | SNB-75 CNS 92.9% | SNB-19 CNS 101% | U251 CNS 109% | PC-3 prostate 91.4% | SK-MEL-5 melanoma 108% | UACC-62 melanoma; 10 µM unless noted 103% | LOX IMVI melanoma 96.7% | SK-MEL-28 melanoma 119% | SK-MEL-2 melanoma 124% | EKVX NSCLC 110% | SN12C renal 105% | UO-31 renal 91.5% | TK-10 renal; 10 µM unless noted 107% | ACHN renal 111% | CAKI-1 renal 105% | A498 renal 122% | HL-60(TB) leukemia 123% | CCRF-CEM leukemia 92.7%

[Cl][Sn]([c]1ccccc1)([c]1ccccc1)[c]1ccccc1
active: HCT-15 colon -87% | HT29 colon -81.4% | SNB-75 CNS -98.6% | SNB-19 CNS -76.5% | U251 CNS -98.6% | PC-3 prostate -72.9% | SK-MEL-5 melanoma -88.7% | UACC-62 melanoma; 10 µM unless noted -75.4% | LOX IMVI melanoma -76.1% | SK-MEL-28 melanoma -85% | SK-MEL-2 melanoma -62.9% | SN12C renal -28.9% | UO-31 renal -87.9% | TK-10 renal; 10 µM unless noted -92.7% | ACHN renal -89.2% | CAKI-1 renal -87.8% | A498 renal -91% | HL-60(TB) leukemia -25.3% | CCRF-CEM leukemia -46%

COc1cc2c(cc1OC)C13CCN4CC5=CCOC6CC(=O)N2C1C6C5CC43 (stereo unspecified)
inactive: HCT-15 colon 103% and 109% | HT29 colon 122% and 111% | SNB-75 CNS 97.8% and 111% | SNB-19 CNS 105% and 111% | U251 CNS 98% and 98.4% | PC-3 prostate 94.8% and 40% | SK-MEL-5 melanoma 92.9% and 91.1% | UACC-62 melanoma; 10 µM unless noted 104% and 88.1% | LOX IMVI melanoma 101% and 97.4% | SK-MEL-28 melanoma 114% and 105% | SK-MEL-2 melanoma 116% and 77.5% | EKVX NSCLC 105% and 114% | SN12C renal 97.3% and 91.3% | UO-31 renal 87.9% and 92.8% | TK-10 renal; 10 µM unless noted 112% and 138% | ACHN renal 99.6% and 107% | CAKI-1 renal 103% and 104% | A498 renal 108% and 87.2% | HL-60(TB) leukemia 127% and 80.1% | CCRF-CEM leukemia 100% and 76.3%

CCOP(=O)(OCC)/C(C#N)=C/c1ccc(Br)cc1
inactive: HCT-15 colon 96.3% | HT29 colon 98.2% | SNB-75 CNS 86.6% | SNB-19 CNS 96.8% | U251 CNS 99.3% | PC-3 prostate 95.9% | SK-MEL-5 melanoma 108% | UACC-62 melanoma; 10 µM unless noted 88.6% | LOX IMVI melanoma 95.5% | SK-MEL-28 melanoma 115% | SK-MEL-2 melanoma 103% | EKVX NSCLC 97.6% | SN12C renal 98.5% | UO-31 renal 81.3% | TK-10 renal; 10 µM unless noted 104% | ACHN renal 98.6% | CAKI-1 renal 76.2% | A498 renal 121% | HL-60(TB) leukemia 92.1% | CCRF-CEM leukemia 100%
